The text below walks through data of PubChem BioAssay AID1117300 (National Center for Advancing Translational Sciences (NCATS), 2015).

Calls of active or inactive are those of the source. Calls come from the whole dose curve.

For the assay the following is noted: Ebola virus entry assay, ratio channel readout.
On to `CC[C@]1(O)C[C@@H]2CN(CCc3c([nH]c4ccccc34)[C@@](C(=O)OC)(c3cc4c(cc3OC)N(C)[C@H]3[C@@](O)(C(=O)OC)[C@H](OC(C)=O)[C@]5(CC)C=CCN6CC[C@]43[C@@H]65)C2)C1`, for which the AC50 (in general, the midpoint of the concentration-response curve, whichever way the signal moves) is 122 nM (active).

In the case of `CC[C@H]1OC(=O)[C@H](C)[C@@H](O[C@H]2C[C@@](C)(OC)[C@@H](O)[C@H](C)O2)C(C)[C@@H](O[C@@H]2O[C@H](C)C[C@H](N(C)C)[C@@H]2O)[C@](C)(OC)C[C@@H](C)C(=O)[C@H](C)[C@@H](O)[C@]1(C)O` (stereo not given in full), the outcome was inactive.

For the compound `CCN(CC)CCNC(=O)c1c(C)[nH]c(/C=C2\C(=O)Nc3ccc(F)cc32)c1C`, the AC50 was 2170 nM (active).

Consider `CCC1=C[C@@H]2CN(C1)Cc1c([nH]c3ccccc13)[C@@](C(=O)OC)(c1cc3c(cc1OC)N(C)[C@H]1[C@@](O)(C(=O)OC)[C@H](OC(C)=O)[C@]4(CC)C=CCN5CC[C@]31[C@@H]54)C2`, for which the AC50 was 86.3 nM (active).

Regarding `CN1CCN(CCCN2c3ccccc3Sc3ccc(C(F)(F)F)cc32)CC1`, the AC50 was 7690 nM (active).

With `CN(C)CCOc1ccc(/C(=C(/CCCl)c2ccccc2)c2ccccc2)cc1`, the AC50 is 1090 nM (active).

For the compound `Cc1nnc(C(C)C)n1C1C[C@H]2CC[C@@H](C1)N2CC[C@H](NC(=O)C1CCC(F)(F)CC1)c1ccccc1` (stereo not given in full), the result was inactive.

With `C[C@]12CC[C@@H]3c4ccc(O)cc4C[C@@H](CCCCCCCCCS(=O)CCCC(F)(F)C(F)(F)F)[C@H]3[C@@H]1CC[C@@H]2O` (stereo not given in full), the result was inactive.

In the case of `COC(=O)Nc1nc2ccc(C(=O)c3cccs3)cc2[nH]1`, the AC50 was 544 nM (active).

For `COc1cccc2c1C(=O)c1c(O)c3c(c(O)c1C2=O)C[C@@](O)(C(C)=O)C[C@H]3O[C@H]1C[C@H](N)[C@H](O)[C@H](C)O1`, the AC50 is 2730 nM (active).

For `CCCSc1ccc2nc(NC(=O)OC)[nH]c2c1`, the outcome was inactive.

`COC(=O)Nc1nc2ccc(C(=O)c3ccccc3)cc2[nH]1`: the outcome was inactive.

As for `CC[C@]1(O)C[C@H]2CN(CCc3c([nH]c4ccccc34)[C@@](C(=O)OC)(c3cc4c(cc3OC)N(C=O)[C@H]3[C@@](O)(C(=O)OC)[C@H](OC(C)=O)[C@]5(CC)C=CCN6CC[C@]43[C@@H]65)C2)C1`, the AC50 is 153 nM (active).

Turning to `CCCNCC(O)COc1ccccc1C(=O)CCc1ccccc1` (stereo not given), the outcome was inactive.

As for `COC1=CC(=O)C[C@@H](C)[C@]12Oc1c(Cl)c(OC)cc(OC)c1C2=O`, the outcome was inactive.

With `CC[C@H]1OC(=O)[C@H](C)[C@@H](O[C@H]2C[C@@](C)(OC)[C@@H](O)[C@H](C)O2)[C@H](C)[C@@H](O[C@@H]2O[C@H](C)C[C@H](N(C)C)[C@@H]2O)[C@](C)(O)C[C@@H](C)CN(C)[C@H](C)[C@@H](O)[C@]1(C)O`, the concentration at half-maximal activity (AC50) was 6110 nM (active).

As for `CO[C@H]1C[C@@H]2CC[C@@H](C)[C@@](O)(O2)C(=O)C(=O)N2CCCC[C@@H]2C(=O)O[C@H]([C@@H](C)C[C@@H]2CC[C@H](O)[C@H](OC)C2)CC(=O)[C@H](C)C=C(C)[C@@H](O)[C@@H](OC)C(=O)[C@H](C)C[C@H](C)C=CC=CC=C1C`, the outcome was inactive.

Regarding `CCCCc1oc2ccc(NS(C)(=O)=O)cc2c1C(=O)c1ccc(OCCCN(CCCC)CCCC)cc1`, the AC50 is 3850 nM (active).

Regarding `CO[C@H]1C[C@@H]2CC[C@@H](C)[C@@](O)(O2)C(=O)C(=O)N2CCCC[C@@H]2C(=O)O[C@H]([C@H](C)C[C@@H]2CC[C@H](OCCO)[C@H](OC)C2)CC(=O)[C@H](C)C=C(C)[C@@H](O)[C@@H](OC)C(=O)[C@H](C)C[C@H](C)C=CC=CC=C1C`, the result was inactive.

For `C[C@@H]1O[C@@H](O[C@H]2CC[C@@]3(C)[C@H](CC[C@@H]4[C@H]3C[C@@H](O)[C@]3(C)[C@@H](C5=CC(=O)OC5)CC[C@]43O)C2)C[C@H](O)[C@@H]1O[C@H]1C[C@H](O)[C@H](O[C@H]2C[C@H](O)[C@@H](O)[C@@H](C)O2)[C@H](C)O1` (stereo in doubt), the outcome was inactive.
